Results published in PubChem BioAssay.

Each compound was assayed on Plasmodium falciparum Sir2 (PF13_0152, Sir2A) (assay: Plasmodium falciparum Sir2A binding compounds – biochemical, small-molecule microarray, 635 nm fluorescence, primary screen (AID 1098;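 further: score merges spot fluorescence intensity with its signal-to-noise ratio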)). Details: fluorescence 635 nm, higher = more signal.

| Compound | composite z-score |
| --- | --- |
| O=C1C2C=CC(C(O)C3CC=CCC3)N(Nc3ccccc3)C2C(=O)N1c1ccccc1 (stereo not given) | 1.33 |
| [N-]=[N+]=Nc1ccccc1C[C@@]1(C(=O)N2CCOCC2)N=C(c2ccc(OCCCO)cc2)O[C@@H]1c1ccccc1 | 0.816 |
| CCC#CCN(Cc1ccccc1Br)[C@H](/C=C/C1CC1)[C@@H](O)Cc1ccccc1 | -0.306 |
| Cc1ccc(F)cc1S(=O)(=O)N[C@@H]1CCN(Cc2ccc(Br)cc2)C1 | 0.0002 |
| CC1CC/C=C\[C@H]2OC34C=CCN(C(C)C)C(=O)[C@H]3N(CCO)C(=O)[C@@H]4C2C(=O)O1 (stereo not given in full) | 0.501 |
| CCOC(=O)C[C@H]1[C@H](OC(=O)c2cc3ccccc3oc2=O)[C@@H](NC(=O)CC(C)C)c2cc(OCCCO)ccc2N1C(=O)c1ccc2ccccc2n1 | 0.342 |
| [N-]=[N+]=Nc1ccccc1C[C@]1(C(=O)NCCN2CCOCC2)COC(c2ccc(OCCCO)cc2)=N1 | 1.01 |
| COC(=O)[C@]1(CCS(=O)(=O)c2ccccc2)N=C(c2ccc(OCCCO)cc2)O[C@@H]1c1ccccc1N=[N+]=[N-] | 1.62 |
| COc1ccc(CCNC(=O)[C@@H]2c3ccccc3C(=O)N(C3CCCCC3)[C@H]2c2ccc(CO)cc2)cc1 | 1.35 |
| O=C(NCc1ccc(F)cc1)[C@H]1C[C@H]2C(=O)NCC(=O)N2[C@H]1c1ccc(O)cc1 | 1.01 |
| CC(c1ccccc1)C(O)C1C=CC2C(=O)N(C)C(=O)C2N1Nc1ccccc1 (stereo not given) | 1.25 |
| COc1ccc(C#Cc2ccc3c(c2)[C@]2(C(=O)N3)[C@H](c3ccc(O)cc3)N3[C@H](c4ccccc4)[C@H](c4ccccc4)OC(=O)[C@H]3[C@@H]2C(=O)Nc2nc3ccccc3s2)cc1 | 1.48 |
| CC1=C2[C@@H](CCc3ccccc3)OB(O)C[C@@H]2[C@@H]2C(=O)N(C)C(=O)[C@@H]2C1 | -0.186 |
| COc1cccc(C)c1NC(=O)O[C@H]1[C@H](OC(=O)Nc2ccc3c(c2)OCO3)[C@@H](OC(=O)Nc2ccc3c(c2)OCO3)[C@@H](OC)O[C@@H]1CO | 0.264 |
| CC(C)N1C(=O)c2ccccc2[C@@H](C(=O)NCCN2CCOCC2)[C@@H]1c1ccc(CO)cc1 | -0.256 |
| CCCCN1CC=CC23O[C@@H]4/C=C\CCCOC(=O)C4[C@H]2C(=O)N(CCO)[C@@H]3C1=O (stereo not given in full) | 1.77 |
| CCCNC(=O)[C@@]1(C)c2ccccc2C(=O)N(c2ccc(C)cn2)[C@H]1c1ccc(CO)cc1 | 0.732 |
| N#Cc1ccc(NN2C(C(O)c3ccc(Br)cc3)C=CC3C(=O)N(c4ccccc4)C(=O)C32)cc1 (stereo not given) | 1.17 |

| Compound | composite z-score |
| --- | --- |
| O=C(O)[C@@H]1[C@@H]2C(=O)N(c3ccccc3)C(=O)[C@@H]2C[C@@H]1Sc1ccccc1 | 1.61 |
| CCCNC(=O)[C@@H]1c2ccccc2C(=O)N(Cc2ccc(OC(F)(F)F)cc2)[C@H]1c1ccc(CO)cc1 | 1.3 |
| COCCOC(=O)N1C(=O)[C@@]2(c3cc(C#CCCO)ccc31)[C@H](c1ccc(OCCO)cc1)N1[C@H](c3ccccc3)[C@H](c3ccccc3)OC(=O)[C@H]1[C@@H]2C(=O)Nc1nc2ccccc2s1 | 0.755 |
| CN(C)C(=O)[C@]1(CCC(=O)OC(C)(C)C)N=C(c2ccc(OCCCO)cc2)O[C@@H]1c1ccccc1CN=[N+]=[N-] | 1.45 |
| CCCC=C(CCC)[C@@H](NS(=O)(=O)c1ccc(C(F)(F)F)cc1)c1ccccc1 | 0.156 |
| CCCCC(CC)C(O)C1C=CC2C(=O)N(C)C(=O)C2N1Nc1ccccc1 (stereo not given) | 0.579 |
| COC(=O)c1c(CC[C@@H](CO)NC(=O)N2CCC[C@H]2Cn2cc(C3(O)CCCCC3)nn2)oc(C(C)=O)c1C(=O)OC | 1.65 |
| C=CC[C@]1(C(=O)N2CCCCC2)N=C(c2ccc(OCCCO)cc2)O[C@H]1c1ccccc1CN=[N+]=[N-] | 1.21 |
| COC(=O)[C@@]1(Cc2ccccc2)[C@H]2c3cc(C(=O)N4CCCC4)n(CCc4ccccn4)c3C[C@H]2CN1C(=O)c1ccccc1 | 1.04 |
| C=CCNC(=O)[C@@H]1[C@H]2C(=O)O[C@H](c3ccccc3)[C@H](c3ccccc3)N2[C@H](c2ccc(O)cc2)[C@@]12C(=O)N(C(=O)OCCOC)c1ccc(C#CC3=CCCCC3)cc12 | 1.04 |
| COCCOC(=O)N1C(=O)[C@@]2(c3cc(C#CC4(O)CCCCCC4)ccc31)[C@H](C(=O)N1CCc3cc(OC)c(OC)cc3C1)[C@H]1C(=O)O[C@H](c3ccccc3)[C@H](c3ccccc3)N1[C@@H]2c1ccc(OCCO)cc1 | 0.868 |
| C=C(C(=O)CC[C@H](OC(=O)c1ccccc1-c1ccccc1C(=O)O)c1cccc(OCCO)c1)C(C)C | 0.627 |
| CC(C)c1ccc(NN2C(C(O)c3ccc(F)cc3)C=CC3C(=O)N(c4ccccc4)C(=O)C32)cc1 (stereo not given) | 1.28 |
| [N-]=[N+]=Nc1ccccc1C[C@@]1(C(=O)NCCN2CCOCC2)N=C(c2ccc(OCCCO)cc2)O[C@@H]1c1ccccc1N=[N+]=[N-] | 1.53 |
| CCOC(=O)[C@@H]1CCCCN1C(=O)C(=O)OC | 0.157 |
| COc1ccccc1CN1C(=O)c2ccccc2[C@](Cc2ccccc2I)(C(=O)O)[C@@H]1c1ccc(CO)cc1 | 1.19 |
| C=C[C@@H](OC)[C@H](OC(=O)Nc1ccc(OC)cc1)c1ccc(O)c(F)c1 | 1.52 |
